{
  "source": "PubChem BioAssay (NCI)",
  "note": "Several values for one entry are separate records, joined by “and”; a condition that tells them apart may be missing. Equal entries are not always repeated. The panel holds about 83,000 compounds, 20% with a hit somewhere; the sample as a whole holds those more often.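 The endpoint reported here, percent growth, reads 100 for growth as untreated, 0 for no net growth and -100 for all cells dead.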 Activity calls are given as the source filed them. How the source made its calls: active means growth percent below 10; inactive means the rest.",
  "data": [
    {"system": "HL-60(TB) leukemia", "experiment": "NCI-60 one-dose screen, 48 h (100 = growth as untreated, 0 = no growth, -100 = all killed)", "conditions": "10 µM unless noted", "values": [
      {"smiles": "COc1ccc(C2C=C(c3ccc(Cl)c(Cl)c3)N=C3SC(C)=CN32)cc1OC", "note": "(centres undefined)", "growth": "63.3% (inactive)"},
      {"smiles": "O=c1[nH]c(=O)n(C2OC(CO)C(O)C2O)cc1I", "note": "(centres undefined)", "growth": "77.5% (inactive) and 86.6% (inactive)"},
      {"smiles": "CCCCCCC(C)CC1=C(O)c2ccccc2C(=O)C1=O", "note": "(centres undefined)", "growth": "37.5% (inactive)"},
      {"smiles": "Oc1ccc(Cl)cc1Cc1cc(Cl)ccc1O", "growth": "33.8% (inactive)"},
      {"smiles": "O=C(Nc1ccc(Cl)c(Cl)c1)Nc1ccccc1O", "growth": "61.6% (inactive)"},
      {"smiles": "COc1cnc2c(c1)C(=O)c1c-2n(CCCNC(C)C)c(=O)c2cc(Cl)ccc12", "growth": "-69.1% (active)"},
      {"smiles": "COc1cc(-c2cc(-c3nc4ccccc4[nH]3)[nH]n2)cc(OC)c1OC", "growth": "-22.9% (active)"},
      {"smiles": "Cn1ccnc1C(=O)C(=O)Nc1ccc(CC(=O)Nc2ccccc2)cc1", "growth": "107% (inactive)"},
      {"smiles": "COc1cc(-c2nn(-c3cccc(NC(=O)c4ccccc4)c3)cc2-c2ccncc2)ccc1Cl", "growth": "-18.8% (active)"},
      {"smiles": "Cc1ccc2c(C(C[N+](=O)[O-])c3ccccc3F)c(-c3ccccc3)[nH]c2c1", "note": "(centres undefined)", "growth": "27.3% (inactive)"},
      {"smiles": "COc1ccc(C/C(C)=C(/c2ccc(OCCN3CCCCC3)cc2)c2ccc(OC(=O)NCc3ccccc3)cc2)cc1", "growth": "-75.1% (active)"},
      {"smiles": "C=CCn1c(C)nc2cc(Nc3nc(Nc4ccc5nc(C)n(CC=C)c5c4)c4ccccc4n3)ccc21", "growth": "-52% (active)"},
      {"smiles": "CN(C)CCNc1cc(-c2ccccc2)nc2ccccc12", "growth": "-17.7% (active)"},
      {"smiles": "Cc1ccc(/C=C2\\SC(=S)N(c3ccc(F)cc3)C2=O)o1", "growth": "82.8% (inactive)"},
      {"smiles": "CCN(CC)CCCOc1ccc2c(c1)O/C(=C\\c1cccc(OC)c1)C2=O", "growth": "97.4% (inactive)"},
      {"smiles": "Fc1ccc(-c2nn(-c3ccccc3)cc2-c2nc3ccccc3o2)cc1", "growth": "77.3% (inactive)"},
      {"smiles": "N#Cc1cccc(-c2c(-c3ccc4ccccc4c3)oc3ccccc3c2=O)c1", "growth": "6.17% (active)"},
      {"smiles": "CCCCCCCCCCCCc1ccc([N+](CC)(CC)CC)cc1", "growth": "-10.9% (active)"},
      {"smiles": "Cc1c(O)c(N=Nc2ccc(C(=O)O)c(O)c2)c2ccccc2c1O", "growth": "77.4% (inactive)"},
      {"smiles": "FC(F)(F)c1ccc(-c2cnc(-c3nn[nH]n3)nc2NC2CCCCCC2)cc1", "growth": "31.1% [50 µM] (inactive)"},
      {"smiles": "O=C(/C=C/c1cccc(O)c1)c1cccc(-n2cc(-c3ccccc3)[nH]c2=O)c1", "growth": "42.1% (inactive)"},
      {"smiles": "N#CC1=C(c2ccc(Br)cc2)NC(SCC(=O)c2ccc(Br)cc2)NC1=O", "note": "(centres undefined)", "growth": "96% (inactive)"},
      {"smiles": "COc1cc(-c2nn(-c3ccc(NC(=O)NCCCNC(=O)c4ccccc4)cc3)cc2-c2ccncc2)ccc1Cl", "growth": "-0.104% (active)"},
      {"smiles": "COc1ccc(-c2nocc2-c2cc(OC)c(OC)c(OC)c2)cc1", "growth": "-14.7% (active)"},
      {"smiles": "O=C1/C(=C/c2ccccc2)SC(=S)N1CCc1ccc(O)cc1", "growth": "94.9% (inactive)"},
      {"smiles": "COc1cccc(/C=C/C(=O)c2cc3c(N)c(C(=O)Nc4ccccc4)sc3nc2C)c1", "growth": "16.9% (inactive)"},
      {"smiles": "COc1cc(/C=C/C(=O)c2ccc(O)c(CN3CCN(c4cc5c(cc4F)c(=O)c(C(=O)O)cn5C4CC4)CC3)c2)cc(OC)c1OC", "growth": "7.35% (active)"},
      {"smiles": "CCCCOc1ccc(Nc2cc(Cl)ccc2C(=O)O)cn1", "growth": "87.2% (inactive) and 103% (inactive)"},
      {"smiles": "Nc1ccc(N=Nc2ccc(O)cc2)c(N)n1", "growth": "37% (inactive)"},
      {"smiles": "Nc1nc(N)c2nc(CNc3ccc(C(=O)NC(CCC(=O)O)C(=O)O)cc3)cnc2n1", "note": "(centres undefined)", "growth": "35.3% (inactive) and 49.9% (inactive)"},
      {"smiles": "COc1ccc(-c2cnnn2-c2nonc2-n2cccc2)cc1", "growth": "-37.9% (active)"},
      {"smiles": "CN(C)CCN1CCN(c2ncccc2C2Nc3ccccc3-n3cccc32)CC1", "note": "(centres undefined)", "growth": "98.7% (inactive)"},
      {"smiles": "CCCCCCCCCCCCCCCCN(CC)CC", "growth": "-61.2% (active)"},
      {"smiles": "O=C(O)c1cn(C2CC2)c2cc(N3CCN(C(=O)N(c4ccccc4)c4nc(-c5ccccc5)cs4)CC3)c(F)cc2c1=O", "growth": "-39.9% (active)"},
      {"smiles": "CC1(O)CC(c2nc(-c3ccc4ccc(-c5ccccc5)nc4c3)c3c(N)nccn23)C1", "note": "(centres undefined)", "growth": "17.5% (inactive)"},
      {"smiles": "C/C(=C\\C(=N\\N=C(N)N)c1ccc(Cl)cc1)c1ccc(Cl)cc1", "growth": "-68% (active)"},
      {"smiles": "O=C(NCc1cn(Cc2cccc(Oc3ccccc3)c2)nn1)c1cccnc1Nc1ccccc1", "growth": "32% (inactive)"},
      {"smiles": "CCOc1ccc(NC2=C(Cl)C(=O)c3ccccc3C2=O)cc1", "growth": "32% (inactive)"},
      {"smiles": "Cc1nn(-c2nc3ccccc3s2)c(C)c1Oc1ccccc1O", "growth": "60.3% (inactive)"}
    ]}
  ]
}
